The list shows a part of the results. Activity calls are given as the source filed them.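 Rule for the calls: active = inhibition score at or above a set limit, where the score is 100 minus the three-replicate mean percent of control signal; inactive = the rest.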

Experimental findings from PubChem BioAssay AID1259351 (ICCB-Longwood Screening Facility, Harvard Medical School, 2017) are described below.

The test has as its target Guanine nucleotide-binding protein G(i) subunit alpha-3 (Homo sapiens) (UniProt P08754). As to the kind of experiment: GIV-Galphai3 complex disruption, bead proximity readout – biochemical, AlphaScreen, His-GIV, GST-Galphai3, orthogonal assay for GIV-Galpha-i inhibitor project, confirmation (AID 1259351). The note with it: purified proteins, 90 min, at 100 µM, hits give low values. Background: In Alpha technology, singlet oxygen from a donor bead excites a nearby acceptor bead.
As to `Cc1ccc(NC(=O)c2nc[nH]c2C(=O)N2CCCCC2)c(C(=O)c2ccccc2)c1`, the AlphaScreen counts was 27800 (inactive).

As to `COc1ccccc1N1C(=O)/C(=C/c2ccc(Cl)cc2)C=C1c1ccccc1`, the AlphaScreen counts was 45900 (inactive).

`Cc1ccc(C(=O)N2CCc3cc(CNC(=O)c4ccc(Br)cc4)ccc32)cc1`: the AlphaScreen counts was 29400 (inactive).

Take `COC(=O)Cn1nc2c(-c3nc(-c4ccc(Cl)cc4)no3)cccn2c1=O`: the AlphaScreen counts is 27400 (inactive).

With `Cc1nn(-c2ccccc2)c2sc(-c3noc(-c4ccccc4F)n3)cc12`, the AlphaScreen counts was 31800 (inactive).

Consider `N#CSc1cc(SC#N)c(N)nc1N`, for which the AlphaScreen counts is 24300 (active).

Regarding `O=C(NN=c1c(=O)c2ccccc2c1=O)c1ccncc1`, the AlphaScreen counts is 28200 (inactive).

For `COc1ccc(Nc2cc(C(=O)NCCCN(C)c3ccccc3)c3ccccc3n2)c(OC)c1`, the AlphaScreen counts is 33800 (inactive).

As for `COC1=C(N2CCOCC2)C(=O)c2ccccc2C1=O`, the AlphaScreen counts is 29700 (active).

As for `CC(=O)Oc1cccc2c1C(=O)C=CC2=O`, the AlphaScreen counts was 35600 (inactive).

Turning to `CCC(=O)N1CCc2cc(N3CC(C(=O)N4CCN(C(C)C)CC4)CC3=O)ccc21` (centres undefined), the AlphaScreen counts is 27700 (inactive).

Regarding `CCOc1cc(/C=C2/C(=O)N(c3nn[nH]n3)N=C2C)cc(Cl)c1OCC`, the AlphaScreen counts was 1950 (active).

For the compound `O=C(O)CCC(C(=O)O)N1C(=O)/C(=C\c2ccco2)SC1=S` (centres undefined), the AlphaScreen counts is 2280 (active).

For the compound `Cn1cccc1/C=C1\C(=O)NC(=S)N(c2ccccc2)C1=O`, the AlphaScreen counts was 799 (active).

For `O=C(O)c1cc(NS(=O)(=O)c2ccc3c(c2)CCCC3)cnc1N1CCOCC1`, the AlphaScreen counts was 28400 (inactive).

Turning to `CCOC(=O)c1nc2cc(C)c(C)cc2nc1NC1CCCCC1`, the AlphaScreen counts is 38900 (inactive).

In the case of `CC(=O)Nc1ccc(Nc2c3c4c(cccc4[nH]c2=O)C(=O)c2ccccc2-3)cc1`, the AlphaScreen counts was 27100 (inactive).

Take `CC1=NOC(=O)C1C(c1cccc(Br)c1)c1c(C)[nH]n(-c2ccccc2)c1=O` (centres undefined): the AlphaScreen counts was 2770 (active).

`O=C(O)c1c2ccccc2[nH]c2c1oc1cc(=O)ccc12`: the AlphaScreen counts is 19100 (active).

On to `COc1ccccc1CNc1ncc2nc(-c3ccccc3)oc2n1`, for which the AlphaScreen counts is 40200 (inactive).

On to `N#CC(C#N)=C(C#N)/C=C/n1c2ccccc2c2ccccc21`, for which the AlphaScreen counts is 4560 (active).

Regarding `COc1ccc(N=Nc2c(-c3ccc(OC)cc3)[nH]oc2=O)cc1`, the AlphaScreen counts was 54000 (inactive).

In the case of `Cc1ccc(N2C(=O)/C(=C/c3ccc(OCC(=O)O)c(Br)c3)C(=O)NC2=S)cc1`, the AlphaScreen counts is 6910 (active).

For the compound `CCOC(=O)C1=C(C)N(c2ccc(OC)cc2)C(=O)/C1=C\c1ccco1`, the AlphaScreen counts was 21400 (active).
